About 2,000 (36%) of roughly 5,500 compounds were called active. Inconclusive results (about 18%) are left out. No stated cut-off is given here; in the data, active means normalized growth mostly below about 0.91 (no sharp cut-off); inconclusive means no clear call, values can overlap the other calls; inactive means mostly above about 0.92. The list shows a part of the results.
Assay: chemical genetic growth profiling, strain panel (AID 1159580);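 further: tested at 20 µM; growth read once vehicle control cultures reached saturation at 30 °C; 1 = growth at the plate median or of vehicle wells; lower values mean less growth of the strain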
Conditions: S. cerevisiae deletion strains, growth OD
[1] = locus YAL021C, strain ccr4, hits give low values
[2] = locus YAL026C, strain drs2, hits give low values
[3] = locus YAL030W, strain snc1, hits give low values
[4] = locus YBL061C, strain skt5, hits give low values
[5] = locus YBR009C, strain hhf1, hits give low values
[6] = locus YBR023C, strain chs3, hits give low values
[7] = locus YBR171W, strain sec66, hits give low values
[8] = locus YBR231C, strain swc5, hits give low values
[9] = locus YBR279W, strain paf1, hits give low values
[10] = locus YCL011C, strain gbp2, hits give low values
[11] = locus YCL016C, strain dcc1, hits give low values
[12] = locus YCL061C, strain MRC1, hits give low values
[13] = locus YCL069W, strain vba3, hits give low values
[14] = locus YCR088W, strain abp1, hits give low values
[15] = locus YDL005C, strain med2, hits give low values
[16] = locus YDL040C, strain nat1, hits give low values
[17] = locus YDR001C, strain nth1, hits give low values
[18] = locus YDR069C, strain doa4, hits give low values
[19] = locus YDR137W, strain rgp1, hits give low values
[20] = locus YDR159W, strain sac3, hits give low values
[21] = locus YDR297W, strain sur2, hits give low values
[22] = locus YDR334W, strain swr1, hits give low values
[23] = locus YDR335W, strain msn5, hits give low values
[24] = locus YDR392W, strain spt3, hits give low values
[25] = locus YEL003W, strain gim4, hits give low values
[26] = locus YEL037C, strain rad23, hits give low values
[27] = locus YEL061C, strain CIN8 (second series), hits give low values
[28] = locus YER015W, strain faa2, hits give low values
[29] = locus YER016W, strain bim1, hits give low values
[30] = locus YER111C, strain swi4, hits give low values
[31] = locus YER155C, strain BEM2 (second series), hits give low values
[32] = locus YFR010W, strain ubp6, hits give low values
[33] = locus YGL167C, strain pmr1, hits give low values
[34] = locus YGL173C, strain kem1, hits give low values
[35] = locus YGL227W, strain vid30, hits give low values
[36] = locus YGL240W, strain doc1, hits give low values
[37] = locus YGL253W, strain hxk2, hits give low values
[38] = locus YHR013C, strain ard1, hits give low values
[39] = locus YHR027C, strain rpn1, hits give low values
[40] = locus YHR030C, strain SLT2, hits give low values
[41] = locus YHR079C, strain IRE1, hits give low values
[42] = locus YHR142W, strain chs7, hits give low values
[43] = locus YJL092W, strain hpr5, hits give low values
[44] = locus YJL095W, strain BCK1 (second series), hits give low values
[45] = locus YJL095W, strain BCK1, hits give low values
[46] = locus YJL115W, strain asf1, hits give low values
[47] = locus YJL129C, strain trk1, hits give low values
[48] = locus YJL154C, strain vps35, hits give low values
[49] = locus YJL164C, strain tpk1, hits give low values
[50] = locus YJL166W, strain qcr8, hits give low values
[51] = locus YJL187C, strain SWE1, hits give low values
[52] = locus YJR066W, strain TOR1, hits give low values
[53] = locus YKL160W, strain elf1, hits give low values
[54] = locus YKR026C, strain gcn3, hits give low values
[55] = locus YKR091W, strain srl3, hits give low values
[56] = locus YLL001W, strain dnm1, hits give low values
[57] = locus YLL026W, hits give low values
[58] = locus YLL041C, strain sdh2, hits give low values
[59] = locus YLR027C, strain aat2, hits give low values
[60] = locus YLR113W, strain HOG1, hits give low values
[61] = locus YLR221C, strain rsa3, hits give low values
[62] = locus YLR258W, strain gsy2, hits give low values
[63] = locus YLR262C, strain YPT6 (second series), hits give low values
[64] = locus YLR320W, strain mms22, hits give low values
[65] = locus YLR342W, strain FKS1, hits give low values
[66] = locus YLR357W, strain rsc2, hits give low values
[67] = locus YLR370C, strain arc18, hits give low values
[68] = locus YLR384C, strain iki3, hits give low values
[69] = locus YML120C, strain ndi1, hits give low values
[70] = locus YMR058W, strain fet3, hits give low values
[71] = locus YMR125W, strain sto1, hits give low values
[72] = locus YMR129W, hits give low values
[73] = locus YMR205C, strain PFK2, hits give low values
[74] = locus YMR231W, strain pep5, hits give low values
[75] = locus YNL071W, strain lat1, hits give low values
[76] = locus YNL183C, strain NPR1, hits give low values
[77] = locus YNL209W, strain ssb2, hits give low values
[78] = locus YNL248C, strain rpa49, hits give low values
[79] = locus YNL322C, strain KRE1 (second series), hits give low values
[80] = locus YNR049C, strain mso1, hits give low values
[81] = locus YOR001W, strain rrp6, hits give low values
[82] = locus YOR070C, strain gyp1, hits give low values
[83] = locus YOR080W, strain dia2, hits give low values
[84] = locus YOR083W, strain WHI5, hits give low values
[85] = locus YOR106W, strain vam3, hits give low values
[86] = locus YOR231W, strain MKK1, hits give low values
[87] = locus YOR265W, strain rbl2, hits give low values
[88] = locus YOR270C, strain vph1, hits give low values
[89] = locus YOR290C, strain snf2, hits give low values
[90] = locus YPL051W, strain arl3, hits give low values
[91] = locus YPL078C, strain atp4, hits give low values
[92] = locus YPL106C, strain sse1, hits give low values
[93] = locus YPL240C, strain hsp82, hits give low values
[94] = locus YPL256C, strain CLN2, hits give low values

Measured: normalized growth

CCCCCCCCCCCCCc1ccco1
active: [5] 0.825 | [24] 0.266 | [31] 0.635 | [38] 0.699 | [49] 0.915 | [50] 0.835 | [61] 0.889 | [63] 0.816 | [64] 0.81 | [73] 0.841 | [75] 0.621
inactive: [1] 1.01 | [2] 0.976 | [3] 0.991 | [4] 0.979 | [6] 0.969 | [7] 0.991 | [8] 0.938 | [9] 0.947 | [10] 0.954 | [11] 0.973 | [12] 0.96 | [13] 0.989 | [14] 0.993 | [15] 0.988 | [16] 0.983 | [17] 0.989 | [18] 0.964 | [19] 0.886 | [20] 0.933 | locus YDR195W, strain ref2 0.973 | [21] 0.989 | [22] 0.987 | [23] 0.987 | [25] 0.953 | [26] 0.983 | [27] 0.976 | [28] 0.989 | [29] 0.978 | [30] 0.966 | [32] 0.96 | [33] 0.979 | [34] 0.968 | [35] 0.971 | [36] 0.936 | [37] 0.98 | [39] 0.992 | [40] 0.951 | [41] 0.937 | [42] 0.922 | [43] 0.988 | [44] 0.939 | [45] 0.977 | [46] 0.99 | [47] 0.925 | [48] 0.991 | [51] 0.978 | [52] 0.944 | [53] 0.931 | [54] 0.966 | [55] 0.989 | [56] 0.976 | [57] 0.949 | [58] 0.99 | [59] 0.939 | [60] 0.939 | [62] 0.94 | [65] 0.986 | [66] 0.99 | [67] 0.989 | [68] 0.983 | [69] 0.959 | [70] 0.925 | [71] 0.934 | [72] 0.985 | [74] 0.985 | [76] 0.908 | [77] 0.993 | [78] 0.999 | [79] 0.995 | [80] 0.989 | [81] 0.974 | [82] 0.944 | [83] 1 | [84] 0.96 | [85] 0.927 | [86] 0.899 | [87] 0.981 | [88] 0.929 | [89] 0.913 | [90] 0.964 | [91] 0.947 | [92] 1.01 | [93] 0.991 | [94] 0.91

C#CCCCCCCCCCCCc1ccco1
active: [24] 0.603 | [31] 0.849 | [75] 0.877
inactive: [1] 1.02 | [2] 0.98 | [3] 0.997 | [4] 0.999 | [5] 0.954 | [6] 0.994 | [7] 0.997 | [8] 0.995 | [9] 1 | [10] 0.983 | [11] 0.999 | [12] 1 | [13] 0.995 | [14] 0.992 | [15] 0.991 | [16] 0.987 | [17] 0.99 | [18] 0.983 | [19] 0.993 | [20] 0.958 | locus YDR195W, strain ref2 0.99 | [21] 1 | [22] 0.999 | [23] 0.989 | [25] 1.01 | [26] 1.01 | [27] 1 | [28] 0.992 | [29] 0.988 | [30] 0.972 | [32] 0.996 | [33] 0.999 | [34] 0.989 | [35] 0.991 | [36] 0.995 | [37] 0.989 | [38] 0.869 | [39] 1 | [42] 0.971 | [43] 0.989 | [44] 0.997 | [46] 0.987 | [47] 0.968 | [48] 1.01 | [49] 0.973 | [50] 0.947 | [51] 1 | [53] 0.985 | [54] 0.964 | [55] 0.993 | [56] 0.981 | [57] 0.982 | [58] 1 | [59] 0.985 | [61] 0.975 | [62] 0.99 | [63] 0.917 | [64] 0.932 | [65] 0.989 | [66] 0.975 | [67] 0.998 | [68] 0.987 | [69] 1 | [70] 0.987 | [71] 0.958 | [72] 0.998 | [73] 0.938 | [74] 0.993 | [77] 0.998 | [78] 0.982 | [79] 0.983 | [80] 0.996 | [81] 1 | [82] 1.01 | [83] 0.993 | [84] 0.985 | [85] 0.949 | [87] 1 | [88] 0.962 | [89] 0.975 | [90] 0.988 | [91] 0.991 | [92] 1.04 | [93] 1

C=CCCCCCCCCCCCc1ccco1
active: [2] 0.869 | [4] 0.896 | [5] 0.659 | [6] 0.905 | [8] 0.873 | [9] 0.873 | [10] 0.803 | [11] 0.861 | [13] 0.848 | [14] 0.916 | [19] 0.629 | [20] 0.854 | [21] 0.878 | [23] 0.84 | [24] 0.0917 | [25] 0.884 | [27] 0.52 | [28] 0.913 | [29] 0.814 | [31] 0.309 | [34] 0.868 | [35] 0.766 | [36] 0.869 | [37] 0.82 | [38] 0.613 | [42] 0.53 | [44] 0.587 | [45] 0.877 | [49] 0.819 | [50] 0.589 | [53] 0.732 | [56] 0.885 | [59] 0.727 | [60] 0.832 | [61] 0.66 | [62] 0.861 | [63] 0.582 | [64] 0.621 | [65] 0.858 | [70] 0.692 | [71] 0.807 | [73] 0.719 | [75] 0.253 | [78] 0.879 | [82] 0.833 | [84] 0.863 | [85] 0.819 | [86] 0.856 | [88] 0.626 | [90] 0.754 | [91] 0.79 | [93] 0.847
inactive: [1] 0.981 | [3] 0.939 | [7] 0.995 | [15] 0.979 | [16] 0.999 | [17] 1.01 | [18] 0.94 | locus YDR195W, strain ref2 0.939 | [26] 0.995 | [30] 0.975 | [32] 0.921 | [33] 1.01 | [39] 0.937 | [40] 0.87 | [41] 0.858 | [43] 0.933 | [46] 0.984 | [47] 0.877 | [48] 1.01 | [52] 0.925 | [54] 0.986 | [55] 0.996 | [57] 0.935 | [58] 0.968 | [66] 0.967 | [67] 0.966 | [68] 0.967 | [69] 0.934 | [72] 0.976 | [74] 0.997 | [76] 0.869 | [77] 0.945 | [79] 0.976 | [80] 0.994 | [81] 0.954 | [83] 0.99 | [87] 0.976 | [89] 0.909 | [92] 0.96 | [94] 0.856

Reference: PubChem BioAssay AID1159580 (chemical genetic matrix, 2015)
